log2 fold change data for 37 targets are collected here from the supplement of paper PMC10849652.

Targets with a hit are over-represented here; the source holds about 7,900 in all. About 0.6% of all pairs of compound and target were hits.

Sequence of UniProt Q6L8Q7 (Q6L8Q7 whole entry, looked up): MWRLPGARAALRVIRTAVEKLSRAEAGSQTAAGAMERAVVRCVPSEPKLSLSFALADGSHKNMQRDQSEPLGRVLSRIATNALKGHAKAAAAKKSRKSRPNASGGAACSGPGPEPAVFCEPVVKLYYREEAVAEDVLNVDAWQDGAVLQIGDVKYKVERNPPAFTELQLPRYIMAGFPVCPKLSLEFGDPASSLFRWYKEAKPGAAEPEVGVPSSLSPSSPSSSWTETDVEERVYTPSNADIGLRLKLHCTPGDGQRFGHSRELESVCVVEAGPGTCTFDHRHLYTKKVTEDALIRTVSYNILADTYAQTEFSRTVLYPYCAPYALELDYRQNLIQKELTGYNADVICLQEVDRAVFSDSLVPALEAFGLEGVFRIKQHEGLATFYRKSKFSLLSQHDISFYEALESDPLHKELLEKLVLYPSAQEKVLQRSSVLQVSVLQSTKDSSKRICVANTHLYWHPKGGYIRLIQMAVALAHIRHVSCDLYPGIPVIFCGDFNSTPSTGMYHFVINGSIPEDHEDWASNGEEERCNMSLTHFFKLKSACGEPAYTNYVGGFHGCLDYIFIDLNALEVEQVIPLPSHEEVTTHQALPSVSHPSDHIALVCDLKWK
Sequence of UniProt Q9NW08 (Q9NW08 whole entry, looked up): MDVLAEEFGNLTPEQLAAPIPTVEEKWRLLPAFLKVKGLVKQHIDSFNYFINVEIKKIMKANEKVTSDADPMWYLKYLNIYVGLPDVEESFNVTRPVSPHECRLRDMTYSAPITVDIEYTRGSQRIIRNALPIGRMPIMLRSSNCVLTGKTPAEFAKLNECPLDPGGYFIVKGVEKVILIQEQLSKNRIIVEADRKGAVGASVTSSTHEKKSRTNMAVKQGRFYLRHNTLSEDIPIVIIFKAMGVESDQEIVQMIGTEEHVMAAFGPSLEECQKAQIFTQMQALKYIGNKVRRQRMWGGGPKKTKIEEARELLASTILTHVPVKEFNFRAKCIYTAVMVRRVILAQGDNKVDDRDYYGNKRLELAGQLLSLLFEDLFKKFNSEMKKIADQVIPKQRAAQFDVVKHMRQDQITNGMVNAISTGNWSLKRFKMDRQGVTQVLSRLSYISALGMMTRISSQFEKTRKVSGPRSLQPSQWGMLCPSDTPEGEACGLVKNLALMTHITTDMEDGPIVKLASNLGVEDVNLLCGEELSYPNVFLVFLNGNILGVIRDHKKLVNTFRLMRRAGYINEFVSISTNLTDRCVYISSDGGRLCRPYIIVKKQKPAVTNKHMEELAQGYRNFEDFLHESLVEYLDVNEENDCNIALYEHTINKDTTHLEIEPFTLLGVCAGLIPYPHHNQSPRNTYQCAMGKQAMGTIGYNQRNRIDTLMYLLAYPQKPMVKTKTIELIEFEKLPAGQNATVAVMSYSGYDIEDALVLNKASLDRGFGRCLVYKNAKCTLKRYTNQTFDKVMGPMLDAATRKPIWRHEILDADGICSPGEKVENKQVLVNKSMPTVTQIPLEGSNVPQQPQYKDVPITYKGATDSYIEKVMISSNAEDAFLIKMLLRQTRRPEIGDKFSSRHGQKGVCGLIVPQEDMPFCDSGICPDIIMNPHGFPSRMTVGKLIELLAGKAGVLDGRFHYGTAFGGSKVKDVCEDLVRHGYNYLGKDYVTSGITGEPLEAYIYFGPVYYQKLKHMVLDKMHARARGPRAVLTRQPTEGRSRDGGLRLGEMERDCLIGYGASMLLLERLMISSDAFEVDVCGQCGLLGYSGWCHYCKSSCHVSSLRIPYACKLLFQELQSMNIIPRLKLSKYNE
Sequence of UniProt Q5VTL8 (Q5VTL8 whole entry, looked up): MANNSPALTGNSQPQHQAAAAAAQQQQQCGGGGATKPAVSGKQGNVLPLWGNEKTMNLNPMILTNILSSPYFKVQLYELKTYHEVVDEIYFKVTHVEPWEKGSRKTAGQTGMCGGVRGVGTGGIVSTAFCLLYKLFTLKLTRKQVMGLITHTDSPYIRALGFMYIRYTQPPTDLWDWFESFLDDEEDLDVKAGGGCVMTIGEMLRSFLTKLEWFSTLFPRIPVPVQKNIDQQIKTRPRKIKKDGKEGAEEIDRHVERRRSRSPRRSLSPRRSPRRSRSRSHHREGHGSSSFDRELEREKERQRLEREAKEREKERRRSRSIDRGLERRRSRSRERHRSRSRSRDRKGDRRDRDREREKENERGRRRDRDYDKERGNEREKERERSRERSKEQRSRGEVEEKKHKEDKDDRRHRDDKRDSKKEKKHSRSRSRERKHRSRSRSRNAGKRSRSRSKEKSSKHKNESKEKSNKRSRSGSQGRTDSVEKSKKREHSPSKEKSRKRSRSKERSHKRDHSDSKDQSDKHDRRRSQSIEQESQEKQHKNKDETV
Sequence of UniProt Q05655 (Q05655 whole entry, looked up): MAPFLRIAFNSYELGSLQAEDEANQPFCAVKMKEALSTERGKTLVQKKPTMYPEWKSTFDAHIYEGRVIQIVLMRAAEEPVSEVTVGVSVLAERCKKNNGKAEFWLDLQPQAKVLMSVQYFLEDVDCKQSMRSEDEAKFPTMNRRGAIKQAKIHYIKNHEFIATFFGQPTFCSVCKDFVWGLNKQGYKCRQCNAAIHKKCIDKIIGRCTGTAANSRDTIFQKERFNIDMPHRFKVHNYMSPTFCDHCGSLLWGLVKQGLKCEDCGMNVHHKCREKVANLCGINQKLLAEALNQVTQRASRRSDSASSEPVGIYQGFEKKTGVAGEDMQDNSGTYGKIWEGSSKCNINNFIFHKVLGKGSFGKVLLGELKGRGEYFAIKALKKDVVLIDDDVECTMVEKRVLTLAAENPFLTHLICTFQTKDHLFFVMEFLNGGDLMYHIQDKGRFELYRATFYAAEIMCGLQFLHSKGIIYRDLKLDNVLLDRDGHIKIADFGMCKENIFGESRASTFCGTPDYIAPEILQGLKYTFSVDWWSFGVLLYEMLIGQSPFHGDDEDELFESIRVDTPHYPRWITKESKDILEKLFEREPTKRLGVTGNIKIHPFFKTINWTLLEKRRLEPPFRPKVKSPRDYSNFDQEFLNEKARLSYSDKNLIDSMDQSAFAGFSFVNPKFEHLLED
Sequence of UniProt Q8N4L2 (Q8N4L2 whole entry, looked up): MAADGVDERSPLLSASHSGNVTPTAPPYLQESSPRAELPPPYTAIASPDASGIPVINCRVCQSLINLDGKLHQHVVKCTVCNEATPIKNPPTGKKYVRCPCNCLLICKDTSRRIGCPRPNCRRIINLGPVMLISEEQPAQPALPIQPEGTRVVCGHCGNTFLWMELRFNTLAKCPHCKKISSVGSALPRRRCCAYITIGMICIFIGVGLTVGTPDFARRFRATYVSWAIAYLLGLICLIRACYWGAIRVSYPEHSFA
Sequence of UniProt Q99575 (Q99575 whole entry, looked up): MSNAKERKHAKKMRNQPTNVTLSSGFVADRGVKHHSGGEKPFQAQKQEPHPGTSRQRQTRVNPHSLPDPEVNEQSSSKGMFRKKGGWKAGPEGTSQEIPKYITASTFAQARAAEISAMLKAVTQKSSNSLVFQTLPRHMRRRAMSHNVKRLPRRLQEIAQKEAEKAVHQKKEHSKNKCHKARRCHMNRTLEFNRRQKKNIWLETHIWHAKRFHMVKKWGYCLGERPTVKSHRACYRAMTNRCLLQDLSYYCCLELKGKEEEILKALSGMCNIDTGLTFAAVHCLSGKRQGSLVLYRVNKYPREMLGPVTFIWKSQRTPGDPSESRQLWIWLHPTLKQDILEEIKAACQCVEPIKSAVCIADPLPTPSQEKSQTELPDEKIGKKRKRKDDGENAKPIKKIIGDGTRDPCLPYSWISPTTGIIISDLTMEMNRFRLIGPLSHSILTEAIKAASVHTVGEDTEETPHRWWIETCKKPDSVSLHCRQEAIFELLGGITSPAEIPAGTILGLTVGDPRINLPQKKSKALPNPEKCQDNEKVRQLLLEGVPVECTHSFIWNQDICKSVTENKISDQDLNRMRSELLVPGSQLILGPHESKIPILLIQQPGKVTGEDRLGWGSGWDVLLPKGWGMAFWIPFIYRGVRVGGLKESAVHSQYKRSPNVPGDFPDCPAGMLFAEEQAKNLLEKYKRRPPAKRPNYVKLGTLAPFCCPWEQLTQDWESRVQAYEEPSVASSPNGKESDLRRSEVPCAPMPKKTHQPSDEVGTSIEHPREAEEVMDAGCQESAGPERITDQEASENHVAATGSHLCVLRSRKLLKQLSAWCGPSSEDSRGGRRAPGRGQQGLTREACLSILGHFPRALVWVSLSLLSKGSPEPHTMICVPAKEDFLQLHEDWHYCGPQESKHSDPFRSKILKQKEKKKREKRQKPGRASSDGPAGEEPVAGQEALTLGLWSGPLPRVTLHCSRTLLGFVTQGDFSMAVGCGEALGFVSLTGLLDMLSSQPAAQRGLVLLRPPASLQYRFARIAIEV
Sequence of UniProt Q9UNM6 (Q9UNM6 whole entry, looked up): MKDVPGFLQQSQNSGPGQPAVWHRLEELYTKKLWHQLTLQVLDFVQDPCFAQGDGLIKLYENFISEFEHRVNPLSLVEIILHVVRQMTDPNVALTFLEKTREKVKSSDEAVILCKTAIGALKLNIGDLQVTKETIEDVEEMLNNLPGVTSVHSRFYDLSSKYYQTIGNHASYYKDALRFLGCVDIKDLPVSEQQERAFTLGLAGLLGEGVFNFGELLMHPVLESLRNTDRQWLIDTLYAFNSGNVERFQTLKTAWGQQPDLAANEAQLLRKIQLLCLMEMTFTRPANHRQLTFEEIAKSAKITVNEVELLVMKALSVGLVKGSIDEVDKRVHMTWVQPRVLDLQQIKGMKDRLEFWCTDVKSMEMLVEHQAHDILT
Sequence of UniProt Q96PU8 (Q96PU8 whole entry, looked up): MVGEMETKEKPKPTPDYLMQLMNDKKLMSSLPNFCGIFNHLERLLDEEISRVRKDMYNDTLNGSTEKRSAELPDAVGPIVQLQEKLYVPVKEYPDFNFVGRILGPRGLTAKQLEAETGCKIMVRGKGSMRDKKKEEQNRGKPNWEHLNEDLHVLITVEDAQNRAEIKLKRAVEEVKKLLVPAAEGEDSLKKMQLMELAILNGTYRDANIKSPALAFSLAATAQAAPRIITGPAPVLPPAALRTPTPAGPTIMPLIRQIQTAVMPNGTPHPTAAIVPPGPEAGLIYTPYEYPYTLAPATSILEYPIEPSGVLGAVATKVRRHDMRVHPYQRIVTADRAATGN

Compound in one experiment: CC(C)(C)Cn1c(N)nc2ccc(-c3[nH]c(C(C)(C)C)nc3-c3ccc(F)cc3)nc21 [ralimetinib]
Briefly: log2 fold change, soluble protein after heating vs DMSO (PISA); higher = thermal stabilisation; K562 cells, 10 uM, 30 min; active = over 0.2 and 3.5 SD of the protein, either way, in both replicates (recomputed). Summed up: (§1)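 K562 cells at 2×10^6 cells/mL were given 10 μM compound for 30 min. Aliquots then went through 3 min of heating across 48°C-58°C, were pooled, and were extracted in PBS with 0.5% NP-40 at 4°C, and the supernatant after 21,000xg for 90 min was quantified by TMTpro 16plex LC-MS/MS with channel sums equalised. Thermal stability relative to control samples, from duplicates, is given as log2 fold change.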
Take PSMC2 (UniProt P35998): the log2 fold change is 0.046 (inactive).

With PSMB6 (UniProt P28072), the log2 fold change is -0.045 (inactive).

For the target PRKD2 isoform 3 (UniProt Q9BZL6), the log2 fold change was 0.089 (inactive).

With QKI (UniProt Q96PU8), the log2 fold change is 0.007 (inactive).

As to PKN1 isoform 2 (UniProt Q16512), the log2 fold change is 0.006 (inactive).

As for PRPF38B (UniProt Q5VTL8), the log2 fold change was -0.025 (inactive).

As for PTPN12 (UniProt Q05209), the log2 fold change was 0.004 (inactive).

As for PDCD6 (UniProt O75340), the log2 fold change was -0.048 (inactive).

For PPOX (UniProt P50336), the log2 fold change was 0.077 (inactive).

For the target POP1 (UniProt Q99575), the log2 fold change was 0.029 (inactive).

With PIKFYVE (UniProt Q9Y2I7), the log2 fold change was -0.002 (inactive).

As to PPP1R35 (UniProt Q8TAP8), the log2 fold change was -0.007 (inactive).

For PSMB4 (UniProt P28070), the log2 fold change is -0.008 (inactive).

Turning to PLIN2 (UniProt Q99541), the log2 fold change is -0.065 (inactive).

Take PCNT (UniProt O95613): the log2 fold change was -0.113 (inactive).

For PSMD13 (UniProt Q9UNM6), the log2 fold change is -0.021 (inactive).

As to PEA15 isoform 2 (UniProt Q15121), the log2 fold change is 0.007 (inactive).

Take PARG (UniProt Q86W56): the log2 fold change was 0.045 (inactive).

Consider PDLIM7 (UniProt Q9NR12), for which the log2 fold change was 0.08 (inactive).

In the case of PEX13 (UniProt Q92968), the log2 fold change is 0.062 (inactive).

For the target PRKCD (UniProt Q05655), the log2 fold change was -0.041 (inactive).

As to PSMC5 (UniProt P62195), the log2 fold change was -0.014 (inactive).

Turning to PCBP1 (UniProt Q15365), the log2 fold change is 0.058 (inactive).

For POLR3B (UniProt Q9NW08), the log2 fold change was 0.052 (inactive).

With PHKG2 (UniProt P15735), the log2 fold change is 0.031 (inactive).

For POLR2D (UniProt O15514), the log2 fold change is -0.012 (inactive).

For the target PRKAB1 (UniProt Q9Y478), the log2 fold change is 0.022 (inactive).

PRKAA1 isoform 2 (UniProt Q13131): the log2 fold change was -0.003 (inactive).

Take PSMC4 (UniProt P43686): the log2 fold change is 0.014 (inactive).

Regarding PRKAR1A (UniProt P10644), the log2 fold change is 0.268 (inactive).

On to PIK3R1 (UniProt P27986), for which the log2 fold change is 0.038 (inactive).

Consider PHAX (UniProt Q9H814), for which the log2 fold change is 0.002 (inactive).

Turning to PIP4P2 (UniProt Q8N4L2), the log2 fold change was 0.005 (inactive).

With PLBD1 (UniProt Q6P4A8), the log2 fold change is -0.077 (inactive).

PSMC1 (UniProt P62191): the log2 fold change was 0.018 (inactive).

PDE12 (UniProt Q6L8Q7): the log2 fold change is -0.036 (inactive).

Turning to PARN (UniProt O95453), the log2 fold change is -0.013 (inactive).

Compound in another experiment: CC(C)(O)CC(=O)NCCn1ccc2ncnc(Nc3ccc(Oc4cccc(C(F)(F)F)c4)c(Cl)c3)c21
The experiment is described as above. Summed up: as §1
For the target PSMC2 (UniProt P35998), the log2 fold change is 0.011 (inactive).

Consider PSMB6 (UniProt P28072), for which the log2 fold change is 0.045 (inactive).

As to PRKD2 isoform 3 (UniProt Q9BZL6), the log2 fold change was -0.302 (inactive).

For the target QKI (UniProt Q96PU8), the log2 fold change was 0.019 (inactive).

On to PKN1 isoform 2 (UniProt Q16512), for which the log2 fold change was -0.09 (inactive).

As to PRPF38B (UniProt Q5VTL8), the log2 fold change was 0.045 (inactive).

Turning to PTPN12 (UniProt Q05209), the log2 fold change is 0.039 (inactive).

Turning to PDCD6 (UniProt O75340), the log2 fold change is -0.097 (inactive).

Take PPOX (UniProt P50336): the log2 fold change is 0.187 (inactive).

Turning to POP1 (UniProt Q99575), the log2 fold change was -0.006 (inactive).

PIKFYVE (UniProt Q9Y2I7): the log2 fold change was -0.145 (inactive).

For the target PPP1R35 (UniProt Q8TAP8), the log2 fold change is -0.026 (inactive).

Turning to PSMB4 (UniProt P28070), the log2 fold change is 0.045 (inactive).

As for PLIN2 (UniProt Q99541), the log2 fold change is -0.083 (inactive).

For PCNT (UniProt O95613), the log2 fold change was -0.021 (inactive).

Turning to PSMD13 (UniProt Q9UNM6), the log2 fold change was 0 (inactive).

Regarding PEA15 isoform 2 (UniProt Q15121), the log2 fold change was -0.079 (inactive).

Turning to PARG (UniProt Q86W56), the log2 fold change is -0.075 (inactive).

Take PDLIM7 (UniProt Q9NR12): the log2 fold change is -0.035 (inactive).

Take PEX13 (UniProt Q92968): the log2 fold change is -0.193 (inactive).

As for PRKCD (UniProt Q05655), the log2 fold change is -0.013 (inactive).

For the target PSMC5 (UniProt P62195), the log2 fold change is 0.024 (inactive).

For the target PCBP1 (UniProt Q15365), the log2 fold change is -0.058 (inactive).

As to POLR3B (UniProt Q9NW08), the log2 fold change was -0.116 (inactive).

As to PHKG2 (UniProt P15735), the log2 fold change is -0.121 (inactive).

For POLR2D (UniProt O15514), the log2 fold change is -0.006 (inactive).

Regarding PRKAB1 (UniProt Q9Y478), the log2 fold change is -0.069 (inactive).

Take PRKAA1 isoform 2 (UniProt Q13131): the log2 fold change is -0.009 (inactive).

As for PSMC4 (UniProt P43686), the log2 fold change was 0.029 (inactive).

As for PRKAR1A (UniProt P10644), the log2 fold change is 0.041 (inactive).

Regarding PIK3R1 (UniProt P27986), the log2 fold change was -0.04 (inactive).

As to PHAX (UniProt Q9H814), the log2 fold change is 0.024 (inactive).

With PIP4P2 (UniProt Q8N4L2), the log2 fold change was 0.142 (inactive).

For the target PLBD1 (UniProt Q6P4A8), the log2 fold change is 0.036 (inactive).

Take PSMC1 (UniProt P62191): the log2 fold change was 0.002 (inactive).

As for PDE12 (UniProt Q6L8Q7), the log2 fold change is -0.006 (inactive).

As to PARN (UniProt O95453), the log2 fold change is -0.02 (inactive).
